Screens from PubChem.
Hits are enriched below; roughly 3.2% of the tested compounds scored in any of these assays.
RGS12 GoLoco inh = inhibitors of human Gai1-RGS12 GoLoco interaction (red fluorophore); Gai1:RGS12 GoLoco peptide FP, rhodamine, 10 min; Potency, µM (doses to about 61.6 µM), for the others: at the highest dose activity, negative = inhibition, hits mostly inhibitors; hit rate 0.44% among 230,000; AID 880; active = well fitted inhibition curve with a large enough effect, not every such curve was filed as active; inactive = no such curve, though single readings can be large or run the other way; note: nearly all actives have a fitted effect of over 30% in size
Target sequence (P63096 whole entry, looked up): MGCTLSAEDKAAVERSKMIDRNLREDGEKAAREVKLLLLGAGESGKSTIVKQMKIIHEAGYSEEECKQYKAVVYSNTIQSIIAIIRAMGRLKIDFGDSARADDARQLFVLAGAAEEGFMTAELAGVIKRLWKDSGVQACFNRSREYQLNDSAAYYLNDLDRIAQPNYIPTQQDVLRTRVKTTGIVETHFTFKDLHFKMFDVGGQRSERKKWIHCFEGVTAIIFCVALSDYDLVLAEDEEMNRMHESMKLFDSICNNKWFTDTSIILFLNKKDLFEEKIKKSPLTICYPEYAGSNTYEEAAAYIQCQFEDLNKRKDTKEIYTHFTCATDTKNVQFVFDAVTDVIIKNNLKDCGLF
Tau FP inhib = tau fibrillization inhibition (FP) | K18 P301L tau heparin fibrillization, Alexa594 FP, 6 h | Potency, µM (series often up to 57.7 µM), for the others: top-dose activity, negative = inhibition, most hits filed as inhibitors | hit rate 0.39% among 280,000 | AID 1468; note: nearly all actives have a fitted effect of over 55% in size
Target sequence (P10636 561-689 P618L limits assumed): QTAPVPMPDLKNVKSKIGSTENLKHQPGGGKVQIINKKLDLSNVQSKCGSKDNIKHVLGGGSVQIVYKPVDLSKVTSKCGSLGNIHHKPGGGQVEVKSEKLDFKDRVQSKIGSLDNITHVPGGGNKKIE
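K18 P301L tau (15 uM unlabeled/0.24 uM Alexa 594-labeled, final) + compound + heparin 20 uM final; 100 mM NaOAc pH 7; 6 hr 37 C; ThT 30 uM final added, 1 hr RT; FP ex 555/em 632 nm.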
Tau fluor counter = counter-screen for tau fibril formation inhibitors; tau K18 P301L Alexa594 fluorescence, heparin fibrillization; hit rate 0.93% among 280,000; Potency, µM (top dose mostly 57.7 µM), for inactives: at the top dose activity change, negative = decrease; note: nearly all actives have a fitted effect of over 55% in size
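Human tau K18 P301L (15 uM unlabeled, 0.24 uM Alexa 594-labeled) in 100 mM sodium acetate pH 7 with 20 uM heparin, 6 hr at 37 C. ThT 30 uM added, 1 hr ambient; Alexa 594 FP and total fluorescence read at 555/632 nm.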
TR SRC2 fluor cs = Texas Red fluorescence interference in TRb-SRC2 counter-screen | hit rate 0.29% among 280,000 | TRb/SRC2 Texas Red total fluorescence interference | Potency, µM (doses to about 106 µM), inactives show at the top dose fluorescence change, negative = quenching; active = well fitted curve in either direction with a large enough effect; inconclusive = small, poorly fitted or top-dose-only effect
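Human TRb ligand-binding domain at 0.6 uM with 20 nM Texas Red SRC2 peptide in Tris buffer containing 1 uM T3 and 5% DMSO, incubated with compound 5 h at ambient temperature. Total fluorescence (555/632 nm) calculated as parallel + 2 × perpendicular.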
Tau fibril ThT = inhibitors of human tau fibril formation, thioflavin T binding; hit rate 2.1% among 270,000; Potency, µM (doses to about 57.4 µM), for the others: top-dose activity, negative = inhibition, actives largely listed as inhibitors; recombinant tau K18 P301L (four-repeat tau fragment), heparin-induced fibrillization, ThT fluorescence; AID 1460; note: nearly all actives have a fitted effect of over 55% in size
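Aggregation was driven by heparin (20 uM final) acting on recombinant tau […] bearing P301L in 100 mM sodium acetate pH 7; fibrils were detected with Thioflavin T.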
TRb SRC2 PPI = inhibitors of human thyroid hormone receptor beta-SRC2 interaction. P10828. TRbeta-SRC2 peptide binding, fluorescence polarization; receptor liganded with 1 µM T3. Potency, µM (titrated, usually from 106 µM), for the others: at the highest dose activity change, negative = inhibition, usual class: inhibitors. hit rate 0.065% among 280,000;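 note: plate controls were bound peptide for no effect and peptide without receptor for full effect; nearly all actives have a fitted effect of over 50% in size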
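TRb LBD 0.6 uM + Texas Red SRC2 peptide 20 nM, 1 uM T3, Tris buffer w/ 5% DMSO; compound pinned, 5 h RT; FP read ex 555/em 632; normalized to unbound and bound controls.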
* hit, by the source's call; u = inconclusive; x = no result shown; [ ] = another dose, or the depositor's remark. Unless noted, calls come from the whole dose curve; as a rule, active = well fitted curve in the direction sought with a large enough effect; inconclusive = small, poorly fitted or top-dose-only effect, or another doubt; inactive = no such curve, though single readings can be large; an effect the other way counts as inactive or inconclusive. Unless noted, % is set by controls: 0 for no effect and ±100 for the full control effect; potency is the fitted concentration of half-maximal effect.

SMILES | RGS12 GoLoco inh | Tau FP inhib | Tau fluor counter | TR SRC2 fluor cs | Tau fibril ThT | TRb SRC2 PPI
COC(=O)c1ccccc1N | 32µM* | x | x | -3% | x | 0%
Cc1cc(C)cc(N2C(=O)NC(=O)/C(=C\C=C\c3ccco3)C2=O)c1 | 95% | u | -18% | 20% | 13µM* | 10%
N#CSCC(=O)N1c2ccccc2CCc2ccccc21 | 9% | u | -19% | -2% | 14µM* | 1%
CN1C(=O)NC(=O)/C(=C/c2ccc([N+](=O)[O-])s2)C1=O | -3% | 28µM* | u | -19% | x | -3%
O=c1[nH]c(=S)[nH]c(O)c1N=Nc1ccc(-c2ccccc2)cc1[N+](=O)[O-] | -1% | -11% | u | -11% | 4µM* | 1%
O=[N+]([O-])c1ccc(N2CCCCCC2)c2ncccc12 | 26% | -4% | -28% | -3% | 16µM* | 2%
Cc1ccc(N2C(=O)NC(=O)/C(=C\c3cccn3C(C)(C)C)C2=O)cc1 | 0% | -2% | -13% | 0% | u | -9%
CN1C(=O)C(=Cc2ccc(N3CCOCC3)o2)C(=O)N(C)C1=O | -3% | 2% | -9% | 3% | -6% | 9%
CC12C=CC(=O)C=C1CCC1C2=CCC2(C)C1CC[C@@H]2C(=O)CN1CCN(c2cc(N3CCCC3)nc(N3CCCC3)n2)CC1 (stereo partly drawn) | 15% | u | -13% | 1% | 7.1µM* | -16%
Cc1cc(C=C2C(=O)NC(=O)NC2=O)c(C)n1-c1ccc2c(c1)OCO2 | 26% | u | -29% | 3% | u | 1%
N/C(=N\N=C/c1ccc(-c2ccc(O)c(C(=O)O)c2)o1)N[N+](=O)[O-] | -1% | -4% | u | u | 4.5µM* | 1%
O=c1[nH]c(O)c(N=Nc2cc(C(F)(F)F)ccc2Cl)c(=O)[nH]1 | 2% | 6% | 2% | -6% | -12% | 5%
O=C=Nc1ccc(Cl)cc1 | x | x | x | -6%[201 µM] | x | -2%[201 µM]
Nc1nc(N)nc(Cl)n1 | x | x | x | 3%[201 µM] | x | 1%[201 µM]
Cc1cc(C=C2C(=O)NC(=S)NC2=O)c(C)n1-c1ccc2c(c1)OCO2 | 46% | -8% | u | 28184µM*[quencher] | 14µM* | -9%
COP(=O)(OC)Oc1ccc([N+](=O)[O-])cc1 | x | x | x | -4%[201 µM] | x | -2%[201 µM]
CN1C[C@H](C(=O)N[C@]2(C)O[C@@]3(O)C4CCCN4C(=O)[C@H](Cc4ccccc4)N3C2=O)C[C@@H]2c3cccc4[nH]cc(c34)C[C@H]21 (stereo partly drawn) | 4% | 4% | 13µM*[quencher] | -7% | u | 0%
Cc1ccc(N2C(=O)NC(=O)/C(=C/c3ccoc3)C2=O)cc1 | 19% | -12% | -14% | 25% | x | 3%
CCCCN1C(=O)/C(=C/C=C/c2ccco2)C(=O)NC1=S | 228% | u | -30% | 18% | 16µM* | u
N[C@@H](Cc1ccccc1)P(=O)(O)O | -2%[14.2 µM] | x | x | x | x | x
O=[N+]([O-])c1ccc(N2CCCNCC2)c2ncccc12 | -1% | 1% | -4% | -1% | u | 8%
CN1C(=O)C(=Cc2ccc(N3CCCCCC3)o2)C(=O)N(C)C1=S | 215% | -4% | u | 1% | 13µM* | -15%
O=c1[nH]c(=S)[nH]c(O)c1N=Nc1cc2c(cc1[N+](=O)[O-])OCO2 | 76% | 2% | -20% | 0% | 13µM* | 5%
CCOc1nc(F)cc2nc(S(=O)(=O)Nc3c(Cl)cccc3Cl)nn12 | x | x | x | 9%[201 µM] | x | -4%[201 µM]
COc1ccc(/C=N/N=C(/N)N[N+](=O)[O-])c(OC)c1 | 7% | u | -17% | -7% | -15% | -9%
CCNS(=O)(=O)C(F)(F)C(F)(F)C(F)(F)C(F)(F)C(F)(F)C(F)(F)C(F)(F)C(F)(F)F | x | x | x | -2%[201 µM] | x | -1%[201 µM]
